# Experimental data published in the supplement of paper PMC6411743.
# ± gives the standard deviation of the averaged measurements. Of roughly 6,500 targets only a part is listed; those with the largest changes were picked by preference.
# Experiments:
# Assay in all cases: NP40-soluble protein abundance relative to vehicle (solubility fold change) (ratio); higher = more soluble protein in presence of ATP
# A6NG45|Q13162 = biological target: T1, A6NG45|Q13162 (UniProt Q13162)
# T1 sequence (whole entry): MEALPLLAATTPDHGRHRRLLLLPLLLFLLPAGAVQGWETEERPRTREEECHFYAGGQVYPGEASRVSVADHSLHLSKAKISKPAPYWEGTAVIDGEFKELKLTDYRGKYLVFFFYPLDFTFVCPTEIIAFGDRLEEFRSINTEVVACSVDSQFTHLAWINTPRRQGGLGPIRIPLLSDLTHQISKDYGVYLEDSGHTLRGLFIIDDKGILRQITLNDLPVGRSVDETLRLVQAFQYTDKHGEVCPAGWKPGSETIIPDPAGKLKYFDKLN
# Outline: (§1)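 In three independent experiments, Jurkat crude lysate made by Dounce homogenisation was treated for 10 min at room temperature and then 3 min at 37 °C with eight concentrations ranging from 0.1 to 10 mM. It was then solubilised with 0.8% NP40 plus benzonase for 60 min at 4 °C and ultracentrifuged. The supernatant was TMT-labelled for LC-MS/MS, and each value is the fold change against the detergent-processed vehicle for the same replicate, using vsn-normalised intensities.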
# E7ET89|Q86UW9|Q86UW9-2 = biological target: T2, E7ET89|Q86UW9|Q86UW9-2 (UniProt Q86UW9)
# T2 sequence (whole entry): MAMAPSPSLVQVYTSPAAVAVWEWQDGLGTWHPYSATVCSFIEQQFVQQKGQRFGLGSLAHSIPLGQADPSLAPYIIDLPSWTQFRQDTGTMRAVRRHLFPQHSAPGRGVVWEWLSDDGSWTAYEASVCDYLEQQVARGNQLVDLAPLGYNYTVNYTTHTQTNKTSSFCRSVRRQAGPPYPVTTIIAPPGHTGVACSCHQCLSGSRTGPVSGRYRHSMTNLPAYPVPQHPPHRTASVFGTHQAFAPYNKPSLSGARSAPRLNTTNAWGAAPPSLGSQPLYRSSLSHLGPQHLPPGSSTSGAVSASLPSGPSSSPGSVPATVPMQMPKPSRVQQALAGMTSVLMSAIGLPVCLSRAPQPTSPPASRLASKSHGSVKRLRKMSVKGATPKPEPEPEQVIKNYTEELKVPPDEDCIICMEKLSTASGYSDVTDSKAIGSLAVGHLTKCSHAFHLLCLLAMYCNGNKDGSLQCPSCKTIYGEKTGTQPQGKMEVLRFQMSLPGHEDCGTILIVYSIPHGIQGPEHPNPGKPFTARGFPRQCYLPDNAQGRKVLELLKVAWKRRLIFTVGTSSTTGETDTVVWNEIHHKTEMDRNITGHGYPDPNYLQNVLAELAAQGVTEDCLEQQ
# Outline: as §1
# F5GY05|A0A0D9SEJ5|Q96EK7 = biological target: T3, F5GY05|A0A0D9SEJ5|Q96EK7 (UniProt Q96EK7)
# T3 sequence (whole entry): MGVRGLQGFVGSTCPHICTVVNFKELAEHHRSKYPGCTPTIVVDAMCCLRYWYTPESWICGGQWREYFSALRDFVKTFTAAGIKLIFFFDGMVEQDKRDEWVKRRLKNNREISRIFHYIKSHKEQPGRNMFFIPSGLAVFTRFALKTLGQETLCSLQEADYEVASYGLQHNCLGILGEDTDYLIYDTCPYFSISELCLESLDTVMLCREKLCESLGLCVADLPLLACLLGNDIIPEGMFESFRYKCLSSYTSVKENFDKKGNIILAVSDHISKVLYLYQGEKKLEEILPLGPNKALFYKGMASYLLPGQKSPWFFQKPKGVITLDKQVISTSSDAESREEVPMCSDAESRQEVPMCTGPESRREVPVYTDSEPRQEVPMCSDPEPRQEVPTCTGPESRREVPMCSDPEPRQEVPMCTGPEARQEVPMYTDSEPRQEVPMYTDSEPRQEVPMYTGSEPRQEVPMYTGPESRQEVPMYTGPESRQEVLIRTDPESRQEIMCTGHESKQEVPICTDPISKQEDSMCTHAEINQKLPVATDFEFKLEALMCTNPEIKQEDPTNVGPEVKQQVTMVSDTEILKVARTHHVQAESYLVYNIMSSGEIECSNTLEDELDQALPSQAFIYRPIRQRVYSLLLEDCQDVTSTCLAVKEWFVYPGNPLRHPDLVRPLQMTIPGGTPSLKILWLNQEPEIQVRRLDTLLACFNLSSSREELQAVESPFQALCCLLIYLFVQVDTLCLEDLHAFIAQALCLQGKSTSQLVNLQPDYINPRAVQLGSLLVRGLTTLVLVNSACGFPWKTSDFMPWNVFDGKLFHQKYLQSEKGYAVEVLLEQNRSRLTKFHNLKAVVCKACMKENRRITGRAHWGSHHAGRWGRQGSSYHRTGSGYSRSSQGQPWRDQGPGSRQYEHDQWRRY
# Outline: as §1
# F5H514|O95267|O95267-2 = biological target: T4, F5H514|O95267|O95267-2 (UniProt O95267)
# T4 sequence (whole entry): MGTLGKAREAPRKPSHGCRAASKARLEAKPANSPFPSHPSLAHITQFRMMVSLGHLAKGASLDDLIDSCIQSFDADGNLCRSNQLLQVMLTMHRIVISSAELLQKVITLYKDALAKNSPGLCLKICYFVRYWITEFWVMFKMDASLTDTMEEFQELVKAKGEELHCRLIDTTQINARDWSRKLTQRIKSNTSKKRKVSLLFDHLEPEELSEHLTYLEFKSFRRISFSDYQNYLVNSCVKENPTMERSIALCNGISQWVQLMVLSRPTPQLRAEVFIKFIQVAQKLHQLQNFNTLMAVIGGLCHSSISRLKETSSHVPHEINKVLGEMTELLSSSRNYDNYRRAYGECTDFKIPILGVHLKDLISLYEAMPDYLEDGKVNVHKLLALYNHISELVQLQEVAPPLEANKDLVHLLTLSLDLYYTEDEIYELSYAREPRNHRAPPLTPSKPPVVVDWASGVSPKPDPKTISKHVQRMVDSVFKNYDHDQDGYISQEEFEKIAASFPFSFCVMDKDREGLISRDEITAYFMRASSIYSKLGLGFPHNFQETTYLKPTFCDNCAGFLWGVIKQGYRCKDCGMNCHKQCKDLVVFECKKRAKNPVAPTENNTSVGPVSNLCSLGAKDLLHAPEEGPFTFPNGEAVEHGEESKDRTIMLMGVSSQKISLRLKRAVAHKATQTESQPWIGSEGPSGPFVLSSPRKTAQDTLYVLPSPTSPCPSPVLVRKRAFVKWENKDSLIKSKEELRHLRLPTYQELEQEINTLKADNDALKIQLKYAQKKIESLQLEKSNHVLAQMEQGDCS
# Outline: as §1
smiles,measurement,setting,value
Nc1ncnc2c1ncn2[C@@H]1O[C@H](COP(=O)(O)OP(=O)(O)OP(=O)(O)O)[C@@H](O)[C@H]1O [adenosine triphosphate],NP40-soluble protein abundance,A6NG45|Q13162; concentration: 1mM,1.07 ± 0.057
same,NP40-soluble protein abundance,A6NG45|Q13162; concentration: 2mM,1.01 ± 0.042
same,NP40-soluble protein abundance,A6NG45|Q13162; concentration: 4mM,0.975 ± 0.041
same,NP40-soluble protein abundance,A6NG45|Q13162; concentration: 6mM,0.953 ± 0.07
same,NP40-soluble protein abundance,A6NG45|Q13162; concentration: 8mM,1.03 ± 0.034
same,NP40-soluble protein abundance,A6NG45|Q13162; concentration: 10mM,0.992 ± 0.033
same,NP40-soluble protein abundance,E7ET89|Q86UW9|Q86UW9-2; concentration: 1mM,0.936 ± 0.2
same,NP40-soluble protein abundance,E7ET89|Q86UW9|Q86UW9-2; concentration: 2mM,1.09 ± 0.15
same,NP40-soluble protein abundance,E7ET89|Q86UW9|Q86UW9-2; concentration: 4mM,1.05 ± 0.11
same,NP40-soluble protein abundance,E7ET89|Q86UW9|Q86UW9-2; concentration: 6mM,1.04 ± 0.039
same,NP40-soluble protein abundance,E7ET89|Q86UW9|Q86UW9-2; concentration: 8mM,1.03 ± 0.086
same,NP40-soluble protein abundance,E7ET89|Q86UW9|Q86UW9-2; concentration: 10mM,1.04 ± 0.035
same,NP40-soluble protein abundance,F5GY05|A0A0D9SEJ5|Q96EK7; concentration: 1mM,1.03 ± 0.013
same,NP40-soluble protein abundance,F5GY05|A0A0D9SEJ5|Q96EK7; concentration: 2mM,1.0493 ± 0.001
same,NP40-soluble protein abundance,F5GY05|A0A0D9SEJ5|Q96EK7; concentration: 4mM,1.07 ± 0.017
same,NP40-soluble protein abundance,F5GY05|A0A0D9SEJ5|Q96EK7; concentration: 6mM,1.06 ± 0.06
same,NP40-soluble protein abundance,F5GY05|A0A0D9SEJ5|Q96EK7; concentration: 8mM,1.07 ± 0.02
same,NP40-soluble protein abundance,F5GY05|A0A0D9SEJ5|Q96EK7; concentration: 10mM,1.08 ± 0.052
same,NP40-soluble protein abundance,F5H514|O95267|O95267-2; concentration: 1mM,1.04 ± 0.12
same,NP40-soluble protein abundance,F5H514|O95267|O95267-2; concentration: 2mM,1.09 ± 0.046
same,NP40-soluble protein abundance,F5H514|O95267|O95267-2; concentration: 4mM,1.19 ± 0.15
same,NP40-soluble protein abundance,F5H514|O95267|O95267-2; concentration: 6mM,1.21 ± 0.13
same,NP40-soluble protein abundance,F5H514|O95267|O95267-2; concentration: 8mM,1.14 ± 0.065
same,NP40-soluble protein abundance,F5H514|O95267|O95267-2; concentration: 10mM,1.24 ± 0.15
